In PubChem BioAssay (NCI):
Compounds without any hit were thinned out: in the full panel of roughly 79,000, 15% have a hit. The source made the active and inactive calls. Cut-off read from the data, not from the text of the source: active = growth inhibition above about 70%; inactive = the rest. Where a SMILES comes first, the peptide text is derived from it.

Legend:
[1] = NCI Yeast Anticancer Drug Screen. Data for the rad50 strain (AID 155);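 note: 0% = growth of vehicle-only cultures of the same strain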; settings: S. cerevisiae rad50 strain growth inhibition; at 50.0 µM; hits give high values
Outline: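 DNA repair mutant yeast, compound exposure, growth read-out; inhibition is taken relative to vehicle.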

[2] = NCI Yeast Anticancer Drug Screen. Data for the mec2-1 strain (AID 157); settings: S. cerevisiae mec2-1 strain, at 50.0 µM, hits give high values
Outline: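 Each compound was tested on mec2-1 yeast, a strain altered in DNA damage repair or cell cycle control. Growth inhibition is reported relative to vehicle.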

[3] = NCI Yeast Anticancer Drug Screen. Data for the sgs1 mgt1 strain (AID 161);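 note: 0% = growth of cultures given vehicle only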; settings: S. cerevisiae sgs1 mgt1 strain, at 50.0 µM, hits give high values
Outline: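 Read-out: growth inhibition vs vehicle controls. Cells: mutant yeast strain deficient in DNA damage repair.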

[4] = NCI Yeast Anticancer Drug Screen. Data for the cln2 rad14 strain (AID 165);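 note: 0% = growth equal to vehicle treated cultures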; settings: S. cerevisiae cln2 rad14 strain, at 50.0 µM, hits give high values
Outline: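 Test compounds were added to cln2 rad14 yeast cultures; inhibition of growth was then determined by comparison with vehicle treatment.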

[5] = NCI Yeast Anticancer Drug Screen. Data for the bub3 strain (AID 167); settings: S. cerevisiae bub3 mutant strain, at 50.0 µM, hits give high values
Outline: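 In this screen, a yeast mutant lacking normal mitotic checkpoint function is challenged with compound. Relative growth versus vehicle gives the inhibition value.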

[6] = NCI Yeast Anticancer Drug Screen. Data for the mlh1 rad18 strain (AID 175); settings: S. cerevisiae mlh1 rad18 strain growth inhibition; at 50.0 µM; hits give high values
Outline: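 Inhibition values reflect reduced growth of mutant yeast versus vehicle-treated controls following compound exposure; the mutations affect DNA damage repair.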

Measured: growth inhibition

CC12CCC(C/C1=N\NC(N)=O)C2(C)C (stereo not given)
inactive: [1] 4.2% | [2] -16.6% | [3] -18.2% | [4] 2.55% | [5] -19.9% | [6] -1.45%

Clc1nnc(Cl)c2ncccc12
inactive: [1] 3.6% | [2] 8.3% | [3] -3.6% | [4] -2.95% | [5] -3% | [6] -1.75%

NCCCCC(NC(=O)C(N)Cc1cnc[nH]1)C(=O)O (stereo not drawn) (H-His-Lys-OH; configuration not given here)
inactive: [1] 4.1% | [2] -5.75% | [3] -4% | [4] 13.3% | [5] 7.55% | [6] -12.2%

CC(C)CC(C)(CC(C)C)C(=O)O
inactive: [1] 9.95% | [2] -7.75% | [3] 7.8% | [4] -1.5% | [5] -1.3% | [6] 11.8%

O=C1c2cc(Cl)ccc2OCC1Cl (stereo not given)
inactive: [1] 37.5% | [2] 22.2% | [3] 14.6% | [4] -25.6% | [5] 18.7% | [6] 7.4%

c1ccc2c(c1)[nH]c1ccncc12
inactive: [1] -0.85% | [2] 0.1% | [3] -1.6% | [4] -40% | [5] -9.7% | [6] 3.7%

COC(=O)C1=CN(c2ccccc2)C(=O)C1
inactive: [1] 5.5% | [2] -14.3% | [3] -6.95% | [4] -26.1% | [5] -8.7% | [6] 7.45%

C=CCC1(/C(=C\CC)CCC)C(=O)NC(=O)N=C1N (stereo not given)
inactive: [1] 8.45% | [2] -0.3% | [3] 10% | [4] -36.8% | [5] -11.2% | [6] 8.3%

CCOC(=O)CC1c2ccc(O)cc2OC(=O)C1c1ccc(N)cc1 (stereo not given)
inactive: [1] -29.1% | [2] -17.5% | [3] -14.8% | [4] -4.6% | [5] -19.2% | [6] -13.6%

C=C(CN(C)C)C1(c2ccccc2)CC2(CCCC2)C(=O)O1 (stereo not given)
inactive: [1] 24.2% | [2] 12% | [3] 13.3% | [4] -4.75% | [5] 11.9% | [6] 25.5%

COc1cc2c(c(OC)c1OC)-c1ccc(S(C)(=O)=O)c(=O)cc1[C@@H](NC(C)=O)CC2
inactive: [1] 3.25% | [2] -7.1% | [3] 3.2% | [4] 4.7% | [5] -35% | [6] -44.4%

CC(OC1CC(=O)CC2C(=O)C=CC(=O)C12)c1ccccc1 (stereo not given)
inactive: [1] 25.1% | [2] 21.8% | [3] 26.3% | [4] 20.6% | [5] 28.4% | [6] 26.3%

O=C(O)CNC(=O)NNc1ccccc1
inactive: [1] -4.75% | [2] -7.6% | [3] -11% | [4] 28.3% | [5] -10.3% | [6] -12.7%

OC1CCC(C#CC#CC2CCC(O)CC2)CC1 (stereo not given)
inactive: [1] 2.05% | [2] -34.2% | [3] 3.05% | [4] 2.25% | [5] -23.7% | [6] -1.7%

Oc1cccc(C=NCCN=Cc2cccc(O)c2O)c1O.[Fe]
inactive: [1] -9.35% | [2] -5.7% | [3] 4.65% | [4] -39.7% | [5] 13.2% | [6] 1.15%

Cc1[nH]n(-c2ccccc2)c(=O)c1N=Nc1cccc(C(F)(F)F)c1
inactive: [1] 8.7% | [2] 14.7% | [3] 17.8% | [4] -4.75% | [5] 6.95% | [6] 15.7%

CC1=CC(/C=C(\C)CCCc2ccoc2)C2(OC(=O)C(C)=C2O)[C@H]2C1CC[C@@H]2C (stereo not given in full)
inactive: [1] 49.9% | [2] 58.3% | [3] 53.5% | [4] 66% | [5] 55.5% | [6] 54.9%

CS/C(=C/c1ccc2ccccc2[n+]1C)N1CCN(C)CC1
inactive: [1] -3.3% | [2] -1.25% | [3] -8.15% | [4] -12.9% | [5] -3% | [6] -0.2%

COc1cc([N+](=O)[O-])c(C(=O)O)c(C(=O)O)c1OC
inactive: [1] 9.8% | [2] -5.55% | [3] 3.7% | [4] -2.2% | [5] 1.7% | [6] 1.15%

O=c1ccc2c(-c3ccccc3O)c3ccc(O)cc3oc-2c1
active: [1] 91.8% | [2] 78.4% | [3] 85% | [4] 86.9% | [5] 88.5% | [6] 95.5%

CCC1OC(=O)C(C)C(OC2CC(C)(O)C(O)C(C)O2)C(C)C(O)C(C)(O)CC(C)C(=O)C(C)C(O)C1C (stereo not given)
inactive: [1] -14.4% | [2] -22.6% | [3] 0.5% | [4] -5.4% | [5] -21.2% | [6] -5.15%

c1ccc2c(-c3cnc(-c4ccc(-c5ncc(-c6cccc7ccccc67)o5)cc4)o3)cccc2c1
inactive: [1] -14.9% | [2] -2.45% | [3] 0.5% | [4] -52.6% | [5] -1.1% | [6] -16.4%

COC(=O)C(Cl)(Cl)c1nc(NC(C)=O)[nH]c(=O)c1Cl
inactive: [1] 0.45% | [2] 13.3% | [3] 3.65% | [4] -20% | [5] -16.4% | [6] 0.45%

NCCOCC(N)C(=O)O (stereo not given)
inactive: [1] -9.3% | [2] -14.4% | [3] -52.4% | [4] -27.1% | [5] -51% | [6] 8.4%

CP(=O)(CCSc1ccccc1)c1ccccc1 (stereo not given)
inactive: [1] -12.5% | [2] -20.5% | [3] -0.85% | [4] 23.6% | [5] -10.7% | [6] -21.1%

N=C(N)n1ncc2c1CCC/C2=N/N=C(N)N
inactive: [1] 17.5% | [2] 17.1% | [3] 13.5% | [4] 64.3% | [5] 29.9% | [6] 3.9%

NC(=O)C1CCCCC1C(=O)O (stereo not given)
inactive: [1] 1.5% | [2] 5% | [3] 6.65% | [4] -10.7% | [5] 4.6% | [6] 14.8%

Cc1ccc(S(=O)(=O)N(C)C(C(=O)O)c2ccccc2)cc1 (stereo not given)
inactive: [1] 22.4% | [2] -1.35% | [3] 7.15% | [4] -20.6% | [5] -7.8% | [6] 3%

Nc1cccc2c(O)cc(S(=O)(=O)O)cc12
inactive: [1] -1.35% | [2] -19.2% | [3] 7.6% | [4] -10.7% | [5] -0.4% | [6] 21.6%

CCSC1OC(C(O)CO)C(O)C1NC(=O)C(F)(F)F (stereo not given)
inactive: [1] 5.65% | [2] 6.05% | [3] 1.5% | [4] 1.1% | [5] 32% | [6] 12.8%

Cc1ccc(-c2oc3ccccc3c(=O)c2O)cc1
inactive: [1] 22.9% | [2] -9.9% | [3] 2.1% | [4] -5.3% | [5] 5.45% | [6] 7.65%

CCOC(=O)/C=C\n1c(=O)cc(C)c2ccccc21
inactive: [1] 8.85% | [2] 23.7% | [3] 7.45% | [4] 18.4% | [5] -2.75% | [6] -1.15%

CCCNc1ccc2c(c1)C(O)c1ccccc1-2 (stereo not given)
inactive: [1] -4.65% | [2] -5.1% | [3] 5.35% | [4] 2.4% | [5] -4% | [6] -2.95%

CN(C)S(=O)(=O)C(c1ccccc1)C(c1ccccc1)S(=O)(=O)N(C)C (stereo not given)
inactive: [1] 47% | [2] -4.4% | [3] 27.1% | [4] 2% | [5] -4.75% | [6] 1.5%

O=C(/C(=C(/Br)I)c1ccccc1)c1ccccc1
inactive: [1] -13.8% | [2] 16% | [3] 26.6% | [4] 14.1% | [5] 42.6% | [6] 28.4%

CCCCCCCCCCCCOP(=O)(O)OCC(N)C(=O)O (stereo not given)
inactive: [1] 10.7% | [2] 9.2% | [3] -11.4% | [4] -39.8% | [5] -18% | [6] -19.3%

C=C1C(=O)OC2/C=C(\C)C(=O)CC3OC(C)(C)OC3(C)CC(OC(=O)/C(C)=C/C)C12 (stereo not given)
inactive: [1] 15.4% | [2] -14% | [3] 16.6% | [4] 9.6% | [5] -16.2% | [6] -30.6%

Cc1cccc(CNc2ncnc3[nH]ncc23)c1
inactive: [1] -15% | [2] -30.8% | [3] -24.8% | [4] -12.6% | [5] -36.1% | [6] 3.15%

CC(C)CC(C)OB(OC(C)CC(C)C)OC(C)CC(C)C (stereo not given)
inactive: [1] -11.2% | [2] -24.1% | [3] -4.3% | [4] -16.9% | [5] 0.7% | [6] -14.6%

CCc1cnccc1C
inactive: [1] 10.3% | [2] -14.9% | [3] -19.1% | [4] 6.25% | [5] 6.45% | [6] -9.75%
